Source: PubChem BioAssay (NCATS)
Values joined by “and” are separate entries in the source; they are usually repeats but may differ in a detail not shown here. Equal values may be shown once. Inconclusive results are not listed. Active and inactive are the calls of the source. Unless noted, calls come from the whole dose curve; as a rule, active = well fitted curve in the direction sought with a large enough effect; inconclusive = small, poorly fitted or top-dose-only effect, or another doubt; inactive = no such curve, though single readings can be large; an effect the other way counts as inactive or inconclusive.

Experiments:
[1] = biological target: Lysosomal acid glucosylceramidase (Homo sapiens) (UniProt P04062); test: Glucocerebrosidase-p2 (AID 348; in the data active = potency below about 10 µM; note: potency is the fitted concentration of half-maximal effect); conditions: purified GBA, blue fluorogenic substrate, 40 min
Chain of Lysosomal acid glucosylceramidase (Homo sapiens) (P04062 whole entry, looked up): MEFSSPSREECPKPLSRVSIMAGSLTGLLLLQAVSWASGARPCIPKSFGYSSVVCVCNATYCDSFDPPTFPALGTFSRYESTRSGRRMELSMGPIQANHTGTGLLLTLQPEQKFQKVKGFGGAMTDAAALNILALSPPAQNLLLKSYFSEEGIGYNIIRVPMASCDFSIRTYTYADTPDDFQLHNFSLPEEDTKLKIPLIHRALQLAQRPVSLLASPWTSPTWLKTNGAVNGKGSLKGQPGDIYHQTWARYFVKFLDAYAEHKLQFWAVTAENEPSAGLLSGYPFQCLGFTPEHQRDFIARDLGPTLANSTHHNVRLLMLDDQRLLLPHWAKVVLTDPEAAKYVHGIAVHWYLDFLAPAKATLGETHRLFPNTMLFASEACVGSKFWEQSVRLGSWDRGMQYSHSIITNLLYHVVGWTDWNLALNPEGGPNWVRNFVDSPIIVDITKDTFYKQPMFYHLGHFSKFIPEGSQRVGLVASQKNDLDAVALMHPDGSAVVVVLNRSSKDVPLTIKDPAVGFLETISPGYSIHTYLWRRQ
Method in brief: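 Normal human glucocerebrosidase (0.2 nM) with blue fluorogenic substrate (80 uM final) in citrate/phosphate pH 5.9 with 10mM sodium taurocholate, 0.01% tween-20; 40 min RT, NaOH/glycine stop; fluorescence Ex 365/Em 440; AC50 from a titration from 0.6 nM upwards.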

[2] = AP1 Signaling Pathway (AID 357; active = well fitted curve in either direction with a large enough effect, not every such curve was filed as active;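 note: ME-180 reporter cells stimulated with EGF at its EC50 level; % is set by controls: 0 for no effect and ±100 for the full control effect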); conditions: ME-180 AP-1-bla reporter, EGF-induced, beta-lactamase ratio, 5 h; at 7.69 µM (top of the series) unless noted
Method in brief: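 Read-out was the 460nm/530nm emission ratio (excitation 405nm) after CCF4 loading for 2.5 hours at room temperature. Cells carried an AP-1-driven beta-lactamase reporter, were stimulated with EC50 EGF plus compound for 5 hours, and AC50 values came from titrations.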

[3] = biological target: Cytochrome P450 1A2 (Homo sapiens) (UniProt P05177); test: p450-cyp1a2 (AID 410; calls by dose curve;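 note: -100% = full effect of reference inhibitor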); conditions: recombinant CYP1A2, luciferin-ME demethylation, luminescence; series mostly up to 57 µM
Chain of Cytochrome P450 1A2 (Homo sapiens) (P05177 whole entry, looked up): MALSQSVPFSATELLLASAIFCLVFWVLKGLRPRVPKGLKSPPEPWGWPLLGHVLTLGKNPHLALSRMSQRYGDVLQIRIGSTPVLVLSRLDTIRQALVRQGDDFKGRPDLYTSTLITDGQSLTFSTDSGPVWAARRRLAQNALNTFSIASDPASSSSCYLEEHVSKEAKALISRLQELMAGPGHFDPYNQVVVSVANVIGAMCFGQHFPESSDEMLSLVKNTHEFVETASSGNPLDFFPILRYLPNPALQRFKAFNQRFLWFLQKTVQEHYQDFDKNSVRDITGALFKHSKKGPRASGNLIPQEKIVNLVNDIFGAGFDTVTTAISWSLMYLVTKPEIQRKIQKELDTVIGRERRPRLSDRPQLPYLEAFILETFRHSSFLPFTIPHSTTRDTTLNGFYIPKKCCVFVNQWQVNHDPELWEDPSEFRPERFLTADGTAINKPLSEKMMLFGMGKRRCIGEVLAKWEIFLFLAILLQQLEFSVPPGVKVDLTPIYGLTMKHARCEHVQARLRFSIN
Method in brief: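 Read-out is luminescence from luciferin produced by CYP1A2 demethylation of Luciferin-ME (100uM, at Km). Detection reagent stopped the 60 min NADPH-dependent reaction; signals were normalized to 57 uM furafylline.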

[4] = Stat Signaling Pathway (AID 446; active = well fitted curve in either direction with a large enough effect, not every such curve was filed as active;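 note: ME-180 cervical cancer cells given 40 pM IL-6 alongside compound; SIE-controlled beta-lactamase reporter measured as 460/530 nm FRET emission ratio; % is set by controls: 0 for no effect and ±100 for the full control effect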); conditions: ME-180 (cervical carcinoma) SIE beta-lactamase reporter, IL-6 stimulated, 5 h; at 7.69 µM (top of the series) unless noted
Method in brief: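 Emission at 460 and 530 nm (excitation 405 nm) reports SIE-controlled beta-lactamase in ME-180 cells. Cells received compound with 40 pM IL-6 for 5 hrs at 37 C; data scaled between 300 pM IL-6 and 125 nM JAK-inhibitor controls.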

[5] = biological target: Glucocorticoid receptor (Homo sapiens) (UniProt P04150); test: GR-EFC Redistribution (AID 451; calls by dose curve; note: potency is the fitted concentration of half-maximal effect); conditions: CHO-K1 GR-EFC translocation, beta-gal luminescence, 2 h
Chain of Glucocorticoid receptor (Homo sapiens) (P04150 whole entry, looked up, the tested form may be a part): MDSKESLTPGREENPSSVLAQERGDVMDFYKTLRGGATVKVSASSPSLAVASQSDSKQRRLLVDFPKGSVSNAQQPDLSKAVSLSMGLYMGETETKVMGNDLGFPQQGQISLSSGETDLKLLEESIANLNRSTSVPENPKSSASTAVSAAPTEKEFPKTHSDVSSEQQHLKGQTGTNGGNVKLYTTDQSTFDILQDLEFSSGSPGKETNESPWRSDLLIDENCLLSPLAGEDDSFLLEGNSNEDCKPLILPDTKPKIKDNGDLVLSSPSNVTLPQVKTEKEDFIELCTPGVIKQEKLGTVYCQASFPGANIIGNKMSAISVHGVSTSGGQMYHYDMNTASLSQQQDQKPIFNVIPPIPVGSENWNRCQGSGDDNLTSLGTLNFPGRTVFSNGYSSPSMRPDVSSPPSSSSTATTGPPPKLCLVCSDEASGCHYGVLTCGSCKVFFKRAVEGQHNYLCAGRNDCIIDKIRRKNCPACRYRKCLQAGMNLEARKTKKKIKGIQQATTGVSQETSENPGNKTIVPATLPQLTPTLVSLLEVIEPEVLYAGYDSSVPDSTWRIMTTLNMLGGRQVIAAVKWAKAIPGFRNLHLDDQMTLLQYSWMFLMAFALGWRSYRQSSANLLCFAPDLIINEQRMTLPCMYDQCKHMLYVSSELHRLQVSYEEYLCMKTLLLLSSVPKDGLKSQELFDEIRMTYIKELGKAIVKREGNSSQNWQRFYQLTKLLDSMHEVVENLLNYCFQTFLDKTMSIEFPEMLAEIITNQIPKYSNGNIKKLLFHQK
Method in brief: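 Translocation of GR-ED fusion to nuclear EA restores b-gal, read by luminescence after 1 h room-temperature detection. Engineered CHO-K1 biosensor cells, 1,000/well, exposed 2 h at 37 C to titrations up to 46 uM final.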

[6] = biological target: Mitogen-activated protein kinase 10 (Mus musculus) (UniProt Q61831); test: JNK3 AlphaScreen Assay (AID 530; active = well fitted curve in either direction with a large enough effect, not every such curve was filed as active;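 note: kinase came from lysate of stimulated human HepG2 cells; signal reports phosphorylation of biotinylated GST-cJun 1-79 at Ser73 with 10 µM ATP; % is set by controls: 0 for no effect and ±100 for the full control effect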); conditions: JNK3 lysate, c-Jun phosphorylation; series mostly up to 57.1 µM
Method in brief: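 Kinase buffer: 20 mM Tris-HCl pH 7.6, 10 mM MgCl2, 1 mM DTT, 0.1 mM Na3VO4, 0.01% Tween-20; ATP 10 uM. Substrate biotin-GST-cJun(1-79), enzyme from activated HepG2 lysates. Detection by Ser73 phospho-antibody AlphaScreen.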

[7] = biological target: 3',5'-cyclic-AMP phosphodiesterase 4B (Homo sapiens) (UniProt Q07343); test: qHTS Assay for Inhibitors of PDE-IV (AID 607; active = well fitted activation curve with a large enough effect in the main read-out, with a control signal flat, not every such curve was filed as active; note: % of control where 0% means no effect); conditions: HEK293 ACTOne CNG channel cells, membrane potential fluorescence; series mostly up to 22.9 µM
Chain of 3',5'-cyclic-AMP phosphodiesterase 4B (Homo sapiens) (Q07343 whole entry, looked up): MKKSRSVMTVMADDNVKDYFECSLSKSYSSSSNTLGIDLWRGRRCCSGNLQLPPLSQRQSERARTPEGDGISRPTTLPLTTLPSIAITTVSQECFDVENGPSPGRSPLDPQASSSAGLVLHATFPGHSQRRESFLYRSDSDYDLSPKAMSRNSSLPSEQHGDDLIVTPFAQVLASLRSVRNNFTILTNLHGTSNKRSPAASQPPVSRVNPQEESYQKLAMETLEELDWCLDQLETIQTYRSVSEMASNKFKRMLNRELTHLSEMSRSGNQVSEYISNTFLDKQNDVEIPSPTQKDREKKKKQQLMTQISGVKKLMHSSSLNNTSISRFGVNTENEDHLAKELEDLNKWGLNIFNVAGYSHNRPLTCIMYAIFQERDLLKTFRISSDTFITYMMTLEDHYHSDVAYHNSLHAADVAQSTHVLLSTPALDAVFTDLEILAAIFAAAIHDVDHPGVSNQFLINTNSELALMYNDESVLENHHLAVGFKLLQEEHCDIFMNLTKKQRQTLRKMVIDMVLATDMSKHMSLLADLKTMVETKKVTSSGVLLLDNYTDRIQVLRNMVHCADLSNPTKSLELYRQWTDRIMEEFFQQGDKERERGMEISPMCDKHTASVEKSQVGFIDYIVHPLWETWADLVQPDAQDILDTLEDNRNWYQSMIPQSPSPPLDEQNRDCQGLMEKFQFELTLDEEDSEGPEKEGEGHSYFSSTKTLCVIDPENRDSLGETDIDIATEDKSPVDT
Method in brief: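 The readout is membrane depolarisation from a cAMP-sensing CNG channel, detected with a potential dye at ex 535/em 590. Cells were HEK293-derived (endogenous PDE-IV) at 1000 cells/well, titrated up to 22.9 uM final.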

[8] = biological target: Cytochrome P450 3A4 (Homo sapiens) (UniProt P08684); test: qHTS Assay for Inhibitors and Substrates of Cytochrome P450 3A4 (AID 884); conditions: recombinant CYP3A4, Luciferin-PPXE luminescence; series mostly up to 57.1 µM; note: potency is the fitted concentration of half-maximal effect; nearly all actives have a fitted effect of over 50% in size
Chain of Cytochrome P450 3A4 (Homo sapiens) (P08684 whole entry, looked up): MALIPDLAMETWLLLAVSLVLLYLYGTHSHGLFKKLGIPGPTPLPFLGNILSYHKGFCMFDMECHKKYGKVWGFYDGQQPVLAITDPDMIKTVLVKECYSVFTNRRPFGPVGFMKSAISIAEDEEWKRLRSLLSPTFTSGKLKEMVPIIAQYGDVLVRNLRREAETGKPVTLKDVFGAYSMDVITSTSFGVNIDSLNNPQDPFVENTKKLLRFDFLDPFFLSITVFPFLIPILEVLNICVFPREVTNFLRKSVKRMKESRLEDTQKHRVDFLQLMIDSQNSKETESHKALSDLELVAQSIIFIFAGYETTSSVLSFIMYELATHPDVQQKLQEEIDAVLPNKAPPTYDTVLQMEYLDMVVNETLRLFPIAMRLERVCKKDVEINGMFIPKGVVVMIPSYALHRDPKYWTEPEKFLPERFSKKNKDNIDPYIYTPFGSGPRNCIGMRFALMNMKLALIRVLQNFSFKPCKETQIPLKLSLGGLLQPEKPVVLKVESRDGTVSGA
Method in brief: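 Luminescent readout of luciferin produced by CYP3A4 (20 nM) dealkylation of Luciferin-PPXE, 25 uM (its KM). NADPH-driven reaction ran 60 min at RT after 10 min compound preincubation; data scaled to 57 uM ketoconazole as 100% inhibition.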

[9] = biological target: Cytochrome P450 3A4 (Homo sapiens) (UniProt P08684); test: qHTS Assay for Activators of Cytochrome P450 3A4 (AID 885); conditions: recombinant CYP3A4, Luciferin-PPXE luminescence, 60 min; series mostly up to 57.1 µM; note: nearly all actives have a fitted effect of over 65% in size
Method in brief: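 Activators are scored by enhanced luminescence from CYP3A4 conversion of luciferin-PPXE (25uM, equal to KM) to luciferin, after 60 min at RT with an NADPH-regenerating system.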

[10] = qHTS Assay for Lipid Storage Modulators (AID 1519; calls by dose curve; for activity change, negative = inhibition: % is set by controls: 0 for no effect and ±100 for the full control effect); conditions: Drosophila S3 cells, BODIPY lipid droplet/cell ratio, laser cytometry, cells loaded with oleic acid
Method in brief: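 Cells seeded at 5,000 per well were treated with compounds over a concentration series and loaded with oleic acid (400 uM, as added). Lipid droplet fluorescence (488 nm excitation, 500-530 nm channel) was read by laser-scanning cytometry and normalized to 20 uM Triacsin C.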

[11] = Primary qHTS for inhibitors of nuclear receptor binding SET domain protein 2 (NSD2) in an isogenic RCH-ACV NSD2 p.E1099K mutant (9B) (AID 1645876); conditions: RCH-ACV NSD2 E1099K (9B) viability, CellTiter-Glo, 72 h; series mostly up to 44.9 µM; note: nearly all actives have a fitted effect of over 70% in size; note: potency is the fitted concentration of half-maximal effect
[12] = Primary qHTS for inhibitors of nuclear receptor binding SET domain protein 2 (NSD2) in an RCH-ACV wild type WT cells (2C) (AID 1645877); conditions: RCH-ACV (leukaemia line) NSD2 WT (2C) viability, CellTiter-Glo, 72 h; series mostly up to 44.9 µM; note: potency is the fitted concentration of half-maximal effect; nearly all actives have a fitted effect of over 70% in size
[13] = biological target: Glutathione peroxidase 1 (Homo sapiens) (UniProt P07203); test: Primary qHTS Assay for Inhibitors of Recombinant Selenoprotein Glutathione Peroxidase 1 (GPX1) (AID 1845191); conditions: recombinant GPX1, GR-coupled NADPH fluorescence, 15 min; series mostly up to 48.8 µM; note: nearly all actives have a fitted effect of over 65% in size
Chain of Glutathione peroxidase 1 (Homo sapiens) (P07203 whole entry, looked up): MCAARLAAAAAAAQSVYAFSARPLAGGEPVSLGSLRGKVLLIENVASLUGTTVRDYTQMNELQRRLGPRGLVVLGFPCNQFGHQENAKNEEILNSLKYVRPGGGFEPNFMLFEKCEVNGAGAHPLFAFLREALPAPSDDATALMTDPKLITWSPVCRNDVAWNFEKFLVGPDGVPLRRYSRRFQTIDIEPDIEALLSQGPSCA
Method in brief: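 NADPH consumption tracked by fluorescence at 340/450 nm between t=0 and t=15 min, room temperature. Final mix: 10 nM GPX1, 100 nM glutathione reductase, 1 mM GSH, 0.5 mM NADPH, 0.5 mM cumene hydroperoxide, 0.01% BSA; 30 min compound–enzyme preincubation.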

[14] = biological target: Phospholipid hydroperoxide glutathione peroxidase GPX4 (Homo sapiens) (UniProt P36969); test: Primary qHTS Assay for Inhibitors of Recombinant Selenoprotein Glutathione Peroxidase 4 (GPX4) (AID 1845192); conditions: recombinant GPX4, GR-coupled NADPH fluorescence, 15 min; series mostly up to 50 µM; note: nearly all actives have a fitted effect of over 65% in size
Chain of Phospholipid hydroperoxide glutathione peroxidase GPX4 (Homo sapiens) (P36969 whole entry, looked up): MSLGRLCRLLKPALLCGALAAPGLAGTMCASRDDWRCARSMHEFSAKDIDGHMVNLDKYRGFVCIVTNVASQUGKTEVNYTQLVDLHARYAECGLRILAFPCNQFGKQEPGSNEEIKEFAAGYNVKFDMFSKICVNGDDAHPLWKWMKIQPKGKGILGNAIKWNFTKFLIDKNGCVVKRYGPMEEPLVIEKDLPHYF
Method in brief: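 NADPH consumption followed by fluorescence at 340/450 nm, t=0 and after 15 min at room temperature. Reaction started with cumene hydroperoxide (0.5 mM final) after 30 min compound–GPX4 preincubation; final 200 nM GPX4, 100 nM GR, 1 mM GSH, 0.5 mM NADPH.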

[15] = qHTS drug screen for cell cycle checkpoint inhibitors in PARPi-resistant BRCA-mutant ovarian cancer cell lines. (AID 1963452; calls by dose curve); conditions: PEO1/OlaR viability, CellTiter-Glo luminescence, 96 h, stronger effect = lower value
Method in brief: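 PEO1, PEO4 and PEO1/OlaR ovarian cancer cells, 600 per well, exposed 96 h at 37C to a dilution series. Viability read by CellTiter-Glo luminescence, normalized to DMSO and empty wells; activity summarized as Z-AUC.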

[16] = measured here: PEO1 parental Z-AUC

With `O=S(=O)(c1ccccc1)N1CCC[C@@]2(CCN(c3ccncc3)C2)C1` the Potency [1] was > 11.4 µM (inactive), the activity change, negative = inhibition [2] was -6.47% (inactive) and the Potency [3] was “inactive”. For the same molecule, the activity, negative = inhibition [4] was 0.894% (inactive), the Potency [5] was > 46 µM (inactive) and the outcome [6] was “inactive”. For the same molecule, the Potency [7] was “inactive”, the Potency [8] was 3.98 µM (active) and the Potency [9] was “inactive”. For the same molecule, the activity change, negative = inhibition ([10]; at 57.5 µM (top of the series)) was 0.287% (inactive), the max response ([10]; measured here: cell count channel max response) was 4.65% and the max response ([10]; measured here: lipid channel max response) was 6.49%.
For `CC(=NNC(=O)c1cccc(S(=O)(=O)N2CCOCC2)c1)c1cc(Cl)ccc1O`, the Potency [11] was 2.09 µM (active) and the Potency [12] was 1.48 µM (active).
For `O=C1S/C(=C\c2ccc(OCc3cccc(B(O)O)c3)cc2)C(=O)N1Cc1ccc(F)cc1`, the Potency [13] was “inactive”, the Potency [14] was “inactive” and the Z-AUC [15] was 0.689 (inactive). For the same molecule, the Z-AUC [15, 16] was 0.417 and the Z-AUC ([15]; measured here: PEO4 Z-AUC) was 0.814.
With `Nc1nc(F)nc2c1ncn2[C@@H]1O[C@H](COP(=O)(O)O)[C@@H](O)[C@@H]1O` the Potency [11] was 1.86 µM (active), the Potency [12] was 1.86 µM (active) and the Potency [13] was “inactive”. The Potency [14] was “inactive”, the Z-AUC [15] was -1.15 (inactive) and -1.44 (inactive) and the Z-AUC [15, 16] was -1.36 and -1.18. The Z-AUC ([15]; measured here: PEO4 Z-AUC) was -0.49 and -0.861.
For `CCN1C(=O)CNc2ncc(-c3ccc(-c4ncn[nH]4)nc3C)nc21`, the Potency [11] was 0.833 µM (active), the Potency [12] was 0.742 µM (active) and the Z-AUC [15] was 0.377 (inactive). It also gave a Z-AUC [15, 16] of 0.759 and a Z-AUC ([15]; measured here: PEO4 Z-AUC) of 0.275.
With `C=CC(=O)N1CCC(C2CCNc3c(C(N)=O)c(-c4ccc(Oc5ccccc5)cc4)nn32)CC1` (configuration not stated) the Potency [11] was 14.8 µM (active), the Potency [12] was 6.61 µM (active) and the Potency [13] was “inactive”. The Potency [14] was “inactive”, the Z-AUC [15] was -0.181 (inactive) and the Z-AUC [15, 16] was -0.23. The Z-AUC ([15]; measured here: PEO4 Z-AUC) was -0.000619.
With `CC(=O)O/N=C1\C(=O)N(Cc2cc(Cl)ccc2Cl)c2ccc(Cl)cc21` the Potency [11] was 5.9 µM (active), the Potency [12] was 4.17 µM (active) and the Potency [13] was “inactive”. For the same molecule, the Z-AUC [15] was 1.65 (inactive), the Z-AUC [15, 16] was 1.54 and the Z-AUC ([15]; measured here: PEO4 Z-AUC) was 1.73.
With `CN1C(=O)[C@@H](NC(=O)c2cc(Cc3ccccc3)on2)COc2ccccc21` the Potency [11] was “inactive”, the Potency [13] was “inactive” and the Potency [14] was “inactive”. The Z-AUC [15] was 0.979 (inactive), the Z-AUC [15, 16] was 0.721 and the Z-AUC ([15]; measured here: PEO4 Z-AUC) was 1.08.
In the case of `CCCNC(=O)[C@H]1O[C@@H]1C(=O)N[C@H](C(=O)N1CCC[C@H]1C(=O)OC)C(C)CC` (some centres not stated), the Potency [11] was 6.61 µM (active), the Potency [12] was 7.42 µM (active) and the Potency [13] was “inactive”. For the same molecule, the Potency [14] was “inactive”, the Z-AUC [15] was 0.833 (inactive) and the Z-AUC [15, 16] was 0.0577. The Z-AUC ([15]; measured here: PEO4 Z-AUC) was 0.0351.
